Screening data from PubChem BioAssay.
Many of the other results were omitted from the sample, so hits are more common in it than they were.
GBA enhancer = GBA activity enhancers in patient fibroblasts, primary screen, cell-based; Lysosomal acid glucosylceramidase (Homo sapiens), P04062; L444P Gaucher fibroblasts, 4-MU-glucoside fluorescence, 3 days; activation, % at 10 µM; actives 0.44% (n = 30,000); in the data active = activation above about 65%
Target sequence (P04062 whole entry L483P): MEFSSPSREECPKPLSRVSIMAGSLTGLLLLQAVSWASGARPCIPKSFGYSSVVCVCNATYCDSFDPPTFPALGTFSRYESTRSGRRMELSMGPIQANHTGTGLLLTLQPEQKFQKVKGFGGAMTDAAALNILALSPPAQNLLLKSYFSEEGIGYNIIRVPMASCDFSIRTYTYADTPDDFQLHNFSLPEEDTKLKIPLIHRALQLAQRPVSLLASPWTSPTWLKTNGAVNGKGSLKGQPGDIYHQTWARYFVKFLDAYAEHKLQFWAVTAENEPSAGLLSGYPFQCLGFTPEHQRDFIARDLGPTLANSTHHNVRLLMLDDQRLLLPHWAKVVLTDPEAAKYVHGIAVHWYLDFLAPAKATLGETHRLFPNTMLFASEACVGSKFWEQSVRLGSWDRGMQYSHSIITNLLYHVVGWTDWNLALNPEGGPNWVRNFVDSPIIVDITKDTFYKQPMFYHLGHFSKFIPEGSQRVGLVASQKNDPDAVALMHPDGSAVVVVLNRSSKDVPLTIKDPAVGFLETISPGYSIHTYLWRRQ
Hits are given with their value; - = inactive.

SMILES	GBA enhancer
O=C(O)CC(NC(=O)OCc1ccccc1)c1ccccc1 (stereo not drawn)	-
Cc1nc2ccccc2nc1OCC(=O)Nc1cc(C(F)(F)F)ccc1N1CCOCC1	-
CN=C1SC(CC(=O)Nc2sc(C)c(C)c2C(=O)OC)C(=O)N1C (stereo not drawn)	-
Clc1ccc(C2=Nn3c(nnc3-c3cccnc3)SC2)s1	-
COc1ccc(S(=O)(=O)N(CC(=O)N2CCN(C)CC2)c2ccccc2)cc1OC	-
Cc1c(Cl)cccc1N(CC(=O)O)S(C)(=O)=O	88
O=C(CCCn1nnc(-c2cccnc2)n1)c1ccc(F)cc1	-
N#Cc1c(N)oc(-c2ccc3c(c2)OCO3)c1-c1ccc2c(c1)OCO2	-
Brc1ccc(C2=Nn3c(nnc3-c3cccnc3)SC2)s1	98
COc1ccc2cc(CN(CC3COCCO3)S(=O)(=O)c3ccc(Cl)cc3)c(=O)[nH]c2c1 (stereo not drawn)	-
Cc1ccc(CCNC(=O)Cn2cccc2)cc1	-
CC(C)CN(C(=O)c1ccc(=O)n(C)n1)c1nc2ccccc2s1	-
CCOC(=O)NC(CC(=O)O)c1ccc(OCC)cc1 (stereo not drawn)	81
Cc1cc(/C=N/n2cnnc2)c(C)n1-c1cc(Cl)ccc1Cl	-
CN=C1SC(CC(=O)Nc2cccc(C(F)(F)F)c2)C(=O)N1C (stereo not drawn)	135
Cc1nc(CNS(=O)(=O)c2ccc3c(c2)OCCO3)cs1	-
O=c1oc2ccccc2cc1C1=Nn2c(nnc2-c2cccnc2)SC1	-
C=CCn1c(-c2c[nH]c3ccccc23)n[nH]c1=S	67
COc1ccccc1C(c1nnnn1C(C)(C)C)N1CCN(Cc2ccncc2)CC1 (stereo not drawn)	-
COC(=O)C1=C(NC(=O)c2cccc(C)c2)CCS1	-
Cn1c(=O)[nH]c(=O)c2c1nc(N1CCOCC1)n2CCSc1ncccn1	-
COc1ccc(CNC(=O)CN(CC2CCCO2)C(=O)CNS(=O)(=O)c2ccccc2)cc1 (stereo not drawn)	-
O=C(Cc1ccc(-n2cccc2)cc1)NCc1cccs1	-
Cc1ccc(S(=O)(=O)NCC(=O)N(CC(=O)NCc2ccccc2)CC2CCCO2)cc1 (stereo not drawn)	-
O=C(CN1C(=O)NC2NC(=O)NC21)NC1CCCCC1 (stereo not drawn)	-
SMILES	GBA enhancer
COc1ccc(S(=O)(=O)C(C#N)c2nc3ccccc3nc2N2CCCCC2)cc1 (stereo not drawn)	96
CCN=C1SC(CC(=O)Nc2ccccc2)C(=O)N1CC (stereo not drawn)	-
COc1cc(S(=O)(=O)NCCc2ccc3c(c2)OCO3)ccc1-n1cnnn1	-
COc1ccc(CNC(=O)CN(CC2CCCO2)C(=O)CNS(=O)(=O)c2ccc(C)cc2)cc1 (stereo not drawn)	76
O=C(CSc1nnc2c(n1)[nH]c1ccc(F)cc12)OCc1ccccc1	76
COCCN(C(=O)Cn1nnc2ccccc21)C(C(=O)NC1CCCC1)c1cc(OC)ccc1OC (stereo not drawn)	-
CNC(=O)CN(c1cccc2ccccc12)S(C)(=O)=O	-
CC(C)(C)N1C(=O)c2ccc(C(=O)O)cc2C1=O	-
COc1cccc(NC(=O)C2CCCN2C(=O)Nc2cccc(F)c2)c1 (stereo not drawn)	-
CC(C)Cn1cnc2c1c(=O)n(CC(=O)Nc1ccc3c(c1)OCO3)c(=O)n2Cc1ccccc1	-
O=C(CSc1ccc2nnc(-c3ccccc3)n2n1)N1CCCCC1	-
CCCn1c(C)nc2c(c1=O)c1nc3ccccc3nc1n2-c1ccc2c(c1)OCCO2	-
CC1=C(C(N)=O)C(c2cccnc2)n2nc(-c3cccc(C)c3)nc2N1 (stereo not drawn)	-
Cn1c(C(=O)NCCCN2CCCC2=O)cc2c(=O)n3ccccc3nc21	-
COc1cc(NC(=O)CCCC(=O)OCC(F)(F)C(F)F)nc(OC)n1	-
O=C1Nc2ccccc2C(O)(C(=O)NC2CC2)N1c1ccc(Cl)c(Cl)c1 (stereo not drawn)	81
O=C(Nc1cc(C(F)(F)F)ccc1N1CCOCC1)c1cncc(Br)c1	-
O=C1[C@H]2[C@@H](C(=O)N1c1cc(Cl)cc(Cl)c1)[C@]1(C(=O)Nc3ccccc31)N1CCC[C@@H]21	-
COc1ccc(C(=O)N(Cc2nc(-c3ccc(C)cc3)no2)C2CCCCC2)cc1OC	-
Cc1ccccc1S(=O)(=O)Nc1nc2ccccc2nc1N1CCOCC1	-
CC1=C(C(N)=O)C(c2cccs2)n2nc(-c3cccc(C)c3)nc2N1 (stereo not drawn)	91
CC(C)C(O)P(=O)(OCc1ccccc1)c1ccc(N(C)C)cc1 (stereo not drawn)	-
Cc1cccc(NC(=O)CNc2cc(C)ccc2C)c1	-
COCCN(CCOC)S(=O)(=O)c1ccc(C(=O)Nc2nnc(C)o2)cc1	-
CCC(NS(=O)(=O)c1ccc(C)cc1)C(=O)Nc1ccc(NC(C)=O)cc1 (stereo not drawn)	-
SMILES	GBA enhancer
CC(=O)C(C(C)=O)c1c(Cl)c(O)c(O)c2c(C(=O)c3ccccc3)coc12	-
O=C(O)c1ccc2c(c1)C(c1ccccc1)OC2=O (stereo not drawn)	78
Cc1ccc(C)c(/C(O)=C2\C(=O)C(=O)N(CCCn3ccnc3)C2c2ccncc2)c1 (stereo not drawn)	84
O=C(CSc1ccc2nnc(-c3ccncc3)n2n1)N1CCc2ccccc21	-
CC(=Nc1ccc2c(c1)nc(CO)n2C)C1=C(O)CC(C)(C)CC1=O	-
Cc1ccc(N2C(=O)Nc3ccc(Br)cc3C2(O)C(=O)NCCCN(C)C)cc1C (stereo not drawn)	119
CN(C)S(=O)(=O)c1cccc(-c2nnc(SCc3ccc4c(c3)OCCO4)o2)c1	-
CCCC(C(=O)NC1CCCC1)N(C(=O)Cn1nnc(-c2ccc(C)o2)n1)c1ccccc1OC (stereo not drawn)	-
CCOc1ccccc1C1C(C(N)=O)=C(C)Nc2nc(-c3cccc(C)c3)nn21 (stereo not drawn)	-
O=C(CCSc1nc(-c2ccco2)cc(C(F)(F)F)n1)Nc1ccc2c(c1)OCO2	-
Cn1nc(-c2ccc(OCC(=O)NCC3CCCO3)cc2)c2ccccc2c1=O (stereo not drawn)	-
O=C(NC1=NCCS1)c1cccc(S(=O)(=O)N2CCCCC2)c1	-
COc1cccc(/C=N/n2c(C)c3c(C)nnc(C)c3c2C)c1O	-
CC(=O)C1C(c2ccccc2OC(F)F)NC(=O)NC1(O)C(F)(F)F (stereo not drawn)	-
C=C(C)c1cccc(C(C)(C)NC(=O)NCCCn2ccnc2)c1	-
C=CCn1c(SCc2ccccc2C#N)nnc1-c1ccccc1O	-
CCOC(=O)c1oc2ccccc2c1NC(=O)c1cccc(OC)c1OC	-
CN(C)CCNC(=O)c1cc2cc(Br)ccc2oc1=O	-
